This is an account of results in PubChem BioAssay (NCATS).

Test [1] has as its target Arylsulfatase A (Homo sapiens) (UniProt P15289). Briefly: qHTS screen for enhancers of Arylsulfatase A (ASA1): LOPAC Validation Assay (AID 720538). Note: 0% is about no effect. The gist of the method: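 Cell-based enhancement test: residual ASA activity in SV40-transformed I179S patient fibroblasts is measured by pNCS turnover (0.5mM final, 14h, room temperature) following 48h compound incubation; higher fluorescence indicates activation.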
Background: Quantitative high-throughput screening tests each substance at several concentrations.

The nature of test [2]: qHTS for compounds that reverse cellular toxicity of Amyloid beta (A-beta) peptide in yeast: LOPAC Validation Assay (AID 720559).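 Note: plate controls were DMSO for no effect and equimolar ferric chloride plus clioquinol rescue for full effect.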 The gist of the method:
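Here, A-beta-toxic yeast grow with test compounds at 30 C for 48 hr before optical density at 600 nm is recorded; data are normalized against DMSO and the FeCl3-clioquinol control.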

Test [3] can be described thus: qHTS for Activators of Parkin Expression: LOPAC Validation Assay (NLuc Reporter) (AID 720572;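 note: 0% = DMSO and 100% = positive control compound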). The essentials: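 Cells harboring the Parkin-promoter coincidence reporter were treated for 24 h at seven concentrations. NLuc output was measured sequentially after the FLuc channel and scaled between DMSO and positive control values.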
The nature of test [4]: qHTS for Activators of Parkin Expression: LOPAC Validation Assay (FLuc Reporter) (AID 720573;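 note: 0% = DMSO and 100% = positive control compounds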). The essentials:
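Readout is FLuc luminescence from neuronal reporter cells (Parkin promoter, FLuc plus NLuc) after 24 h compound exposure in dose response. Values normalized to neutral DMSO and positive-control compounds.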

For test [5], the target named is T1, Hexokinase-4 (Homo sapiens) + Glucokinase regulatory protein (Homo sapiens) (UniProt P35557+Q14397). Briefly: qHTS assay for inhibitors of recombinant human GCK-GKRP interaction: Diaphorase-coupled assay (AID 743205). The gist of the method:
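Signal derives from resorufin generated by diaphorase, linked to GCK turnover of glucose (5 mM) and ATP (0.4 mM). Enzyme complex was added after a 20-minute compound preincubation and monitored for 30 minutes.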

Test [6] deals with T1, Hexokinase-4 (Homo sapiens) + Glucokinase regulatory protein (Homo sapiens). Put plainly: qHTS assay for inhibitors of recombinant human GCK-GKRP interaction: ADP-Glo assay (AID 743206).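 Note: plate controls were DMSO plus enzyme for no effect and no enzyme for full effect.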 The essentials:
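Pin-transferred compounds meet a 15 nM GST-GCK/15 nM FLAG-GKRP/2 uM S6P mix (dispense concentrations). ATP is then added to 0.4 mM final with 5 mM glucose, and the reaction runs 60 min at room temperature. ADP is quantified luminescently.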

For test [7] the target is unchanged. Put plainly: qHTS assay for inhibitors of recombinant human GCK-GKRP interaction: HTRF assay (AID 743207).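 Note: 0% = DMSO with GCK present and -100% = DMSO wells lacking GCK.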 The gist of the method:
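Titration screening format: recombinant GST-GCK and FLAG-GKRP at 5 nM, S6P at 2 uM, labelled anti-tag antibodies, 60 min at RT, dual-wavelength HTRF readout.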

The nature of test [8]: qHTS profiling of the MIPE4 collection as inhibitors of Plasmodium falciparum (3D7) proliferation (AID 743344; call rule not given here;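 note: scaled between DMSO vehicle wells and 0.29 µM artemisinin as full inhibition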). Particulars: P. falciparum 3D7 in erythrocytes, SYBR Green DNA fluorescence, 72 h; at 28.5 µM (top of the series) unless noted. The essentials: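 Parasite DNA was quantified by SYBR Green I fluorescence (ex 485, em 535 nm) after overnight lysis in saponin/Triton buffer at room temperature. Cultures at 0.3% parasitemia and 2.5% hematocrit were first exposed to compound for 72 h at 37 C; signals were normalised to artemisinin (0.29 uM) and vehicle wells.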

Test [9] is described as follows: qHTS Assay for Identifying Gametocytocidal Compounds (AID 743244).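 Note: % is set by controls: 0 for no effect and ±100 for the full control effect; actives lower the fluorescent signal which means gametocytes are killed.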 Particulars: P. falciparum 3D7 stage III-V gametocytes, alamarBlue, 72 h; max response: stronger effect = lower value. The essentials:
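Stage III-V P. falciparum 3D7 gametocytes, 20,000 per well, were exposed to compounds for 72 h at 37C, 5% CO2. AlamarBlue was then added for 24 h and viability was read as fluorescence at Ex 525/Em 598 nm.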

Test [10] can be described thus: qHTS assay for small molecule agonists of the antioxidant response element (ARE) signaling pathway measured by Nrf2-dependant transcriptional activity (AID 720636; active = well fitted curve in the direction sought with a large enough effect in the repeat runs; an effect the other way counts as inactive or inconclusive;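 note: HepG2 cells with an ARE-driven luciferase reporter; % of control where 0% means no effect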). The essentials: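 ONE-Glo luminescence, read 30 min after reagent addition at room temperature, reflected ARE reporter activity in HepG2 cells that had been incubated with compound for 16 hr at 37 C in 1% dialyzed FBS.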

Test [11] is described as follows: qHTS assay for small molecule antagonists of the retinoid-related orphan receptor gamma (ROR-gamma) signaling pathway - cell viability counter screen (AID 720652; active = well fitted curve in the direction sought with a large enough effect in the repeat runs; an effect the other way counts as inactive or inconclusive;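 note: CHO reporter cells with doxycycline-induced ROR-gamma expression; compound exposure lasted 16 hr before ATP read; % is set by controls: 0 for no effect and ±100 for the full control effect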). The gist of the method:
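Cytotoxicity counter screen: intracellular ATP (CellTiter-Glo luminescence) measured in the doxycycline-induced CHO RORE-luciferase reporter line after 16 hr compound exposure at 37 C, 5% CO2.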

Test [12] in a line: qHTS assay for small molecule agonists of the antioxidant response element (ARE) signaling pathway measured by Nrf2-dependant transcriptional activity - cell viability counter screen (AID 720653; active = well fitted curve in the direction sought with a large enough effect in the repeat runs; an effect the other way counts as inactive or inconclusive; note: % is set by controls: 0 for no effect and ±100 for the full control effect). Particulars: ARE-bla HepG2 viability, CellTiter-Glo ATP luminescence, 16 h; max response: stronger effect = lower value. The essentials: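 ARE-bla HepG2 cells (2,000/well) rested 5 hrs at 37C/5% CO2, then exposed to compounds in DMSO for 16 hrs. Viability was read in the same wells as intracellular ATP by luminescence, 30 min at room temperature after reagent addition.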

Test [13] in a line: qHTS assay for cell viability of HEK293 cells (AID 743288). Note: % is set by controls: 0 for no effect and ±100 for the full control effect; nearly all actives have a fitted effect of over 50% in size. Particulars: ATP luminescence (CellTiter-Glo), 18 h; max response: stronger effect = lower value. The essentials:
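HEK293, 18 h, 37 C, ATP luminescence. Cells at 2,000/well were allowed at least 5 h to settle before dosing; CellTiter-Glo developed 30 min at RT.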

Test [14] in a line: qHTS assay for cell viability of the p53RE-bla HCT-116 cell line (AID 743292). Note: % is set by controls: 0 for no effect and ±100 for the full control effect; nearly all actives have a fitted effect of over 55% in size. The essentials:
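After plating at 4,000 cells per well and a 5 h rest at 37 C, HCT-116 cells carrying p53RE-bla received test chemicals in DMSO. Sixteen hours later at 37 C, CellTiter-Glo was added and luminescence recorded following 30 min at room temperature.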

Where “and” joins values, the source holds several entries; their conditions need not be identical. Equal values may be shown once. Results filed as inconclusive are left out. Calls of active or inactive are those of the source. Unless noted, calls come from the whole dose curve; as a rule, active = well fitted curve in the direction sought with a large enough effect; inconclusive = small, poorly fitted or top-dose-only effect, or another doubt; inactive = no such curve, though single readings can be large; an effect the other way counts as inactive or inconclusive.

T1 sequence (P35557 whole entry, looked up): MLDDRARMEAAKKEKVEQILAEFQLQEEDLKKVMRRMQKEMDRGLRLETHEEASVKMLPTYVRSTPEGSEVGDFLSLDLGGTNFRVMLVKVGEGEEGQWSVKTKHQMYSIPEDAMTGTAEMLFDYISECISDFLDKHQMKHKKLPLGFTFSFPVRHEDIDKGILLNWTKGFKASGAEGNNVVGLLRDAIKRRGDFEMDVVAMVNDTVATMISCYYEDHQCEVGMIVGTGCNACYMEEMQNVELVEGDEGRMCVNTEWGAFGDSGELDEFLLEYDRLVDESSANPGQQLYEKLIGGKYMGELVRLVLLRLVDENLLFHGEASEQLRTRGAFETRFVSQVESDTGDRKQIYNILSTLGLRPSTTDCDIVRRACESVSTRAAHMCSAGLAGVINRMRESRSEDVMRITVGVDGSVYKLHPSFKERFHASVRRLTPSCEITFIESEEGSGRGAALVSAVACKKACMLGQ
T1 sequence (Q14397 whole entry, looked up): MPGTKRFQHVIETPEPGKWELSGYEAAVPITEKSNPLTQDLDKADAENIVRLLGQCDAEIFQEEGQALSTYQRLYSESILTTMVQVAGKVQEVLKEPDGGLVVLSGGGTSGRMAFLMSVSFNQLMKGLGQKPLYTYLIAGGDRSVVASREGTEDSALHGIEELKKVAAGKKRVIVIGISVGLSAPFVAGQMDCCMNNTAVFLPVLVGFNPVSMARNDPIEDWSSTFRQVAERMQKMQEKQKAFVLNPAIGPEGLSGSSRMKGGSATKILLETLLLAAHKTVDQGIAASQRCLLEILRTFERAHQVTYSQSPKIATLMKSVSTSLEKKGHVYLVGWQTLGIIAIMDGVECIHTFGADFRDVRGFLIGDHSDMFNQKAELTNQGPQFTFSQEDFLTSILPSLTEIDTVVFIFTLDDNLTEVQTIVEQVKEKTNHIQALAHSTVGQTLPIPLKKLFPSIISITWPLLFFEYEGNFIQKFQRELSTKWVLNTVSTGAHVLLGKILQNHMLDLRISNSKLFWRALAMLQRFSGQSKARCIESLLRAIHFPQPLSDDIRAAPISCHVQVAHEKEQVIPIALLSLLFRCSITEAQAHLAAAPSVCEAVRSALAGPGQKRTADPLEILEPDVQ
Sequence of Arylsulfatase A (Homo sapiens) (P15289 whole entry, looked up): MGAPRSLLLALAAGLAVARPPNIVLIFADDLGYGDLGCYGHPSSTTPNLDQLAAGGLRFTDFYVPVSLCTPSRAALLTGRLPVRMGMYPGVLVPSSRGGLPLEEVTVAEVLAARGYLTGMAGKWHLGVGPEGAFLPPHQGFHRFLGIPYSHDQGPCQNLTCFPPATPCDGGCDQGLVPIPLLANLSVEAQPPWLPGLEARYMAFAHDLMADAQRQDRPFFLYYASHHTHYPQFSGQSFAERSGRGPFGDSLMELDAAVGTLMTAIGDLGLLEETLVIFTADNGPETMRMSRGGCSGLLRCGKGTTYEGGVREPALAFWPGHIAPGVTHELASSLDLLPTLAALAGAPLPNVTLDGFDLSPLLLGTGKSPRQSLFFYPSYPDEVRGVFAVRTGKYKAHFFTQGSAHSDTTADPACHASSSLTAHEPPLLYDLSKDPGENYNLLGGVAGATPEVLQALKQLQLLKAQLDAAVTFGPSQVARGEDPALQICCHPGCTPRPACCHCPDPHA

Consider `CN1CCN(CCCN2c3ccccc3Sc3ccc(Cl)cc32)CC1`, for which the Potency entry in test [1], in test [4], in [5], in test [6] and in [7] was “inactive” each time. In addition, the molecule was called inactive in test [2] and in test [3]. The same molecule came in with a parasite growth, % of DMSO control in test [8] of 6.12%.
`CN1C(C(=O)Nc2ccccn2)=C(O)c2ccccc2S1(=O)=O`: the Potency result in [1], in test [4], in [5], in test [6] and in test [7] was “inactive” each time. In addition, the molecule was classed as inactive in test [2]. Further, in test [9], the max response is -1.29% (inactive) and 1.85% (inactive). The parasite growth, % of DMSO control in test [8] stood at 77.2%.
Consider `COc1ccc2c(c1)c(CC(=O)O)c(C)n2C(=O)c1ccc(Cl)cc1`, for which the Potency result in [1], in [4], in test [11], in test [5], in test [6] and in [7] was “inactive” in each case. For the same molecule, the Potency entry in [14] was “inactive”. For the same molecule, the molecule was classed as inactive in [2] and in test [10]. The max response in [12] is 1.73% (inactive) and -1.81% (inactive); in test [9], 2.39% (inactive) and 17.2% (inactive); in test [13] it was 11.9% (inactive) and -6.39% (inactive).
`COc1ccccc1OCCNCC(O)COc1cccc2[nH]c3ccccc3c12` (stereo unspecified): the outcome in test [2] and in test [3] was inactive. In addition, the Potency result in [4], in [5], in [6] and in test [7] was “inactive” each time. In [9], the max response was 6.87% (inactive) and 32.1% (inactive).
`CC(=O)OCC(CCn1cnc2cnc(N)nc21)COC(C)=O`: the max response in test [9] is 13.8% (inactive).
With `C[C@](N)(Cc1ccc(O)c(O)c1)C(=O)O`, the outcome in test [2], in [3] and in test [10] was inactive. The Potency entry in test [4], in test [5], in test [6], in test [7] and in [14] was “inactive” in each case. For the same molecule, the max response in test [12] is -0.408% (inactive); in test [9], 9.51% (inactive); in [13], -5.13% (inactive). Further, the parasite growth, % of DMSO control in test [8] turned out to be 73.9%.
Take `OCCN1CCN(CCCN2c3ccccc3Sc3ccc(C(F)(F)F)cc32)CC1`: the molecule was called inactive in test [2] and in test [3]. The Potency entry in test [4], in test [5], in [6] and in [7] was “inactive” throughout.
Regarding `Cn1c(=O)c2[nH]cnc2n(C)c1=O`, the molecule was classed as inactive in test [2], in test [3] and in test [10]. Moreover, the Potency entry in test [4], in test [11], in test [5], in test [6], in [7] and in test [14] was “inactive” throughout. In addition, the max response in [12] was 0.323% (inactive); in test [9], 2.17% (inactive) and 13.8% (inactive); in test [13], 2.06% (inactive).
Regarding `COc1ccc(C2CNC(=O)C2)cc1OC1CCCC1` (stereo unspecified), the molecule was classed as inactive in test [2] and in test [3]. Also, the Potency result in test [4], in [5], in test [6] and in [7] was “inactive” each time. Moreover, the max response in [9] is 8.29% (inactive) and 32.6% (inactive). This molecule came in with a parasite growth, % of DMSO control in test [8] of 109%.
Turning to `Clc1ccc2nsnc2c1NC1=NCCN1`, the result in test [2] and in test [3] was inactive. Moreover, the Potency result in test [4], in [5], in test [6] and in [7] was “inactive” throughout. Further, the max response in test [9] is 11.7% (inactive) and 4.37% (inactive). Further, the parasite growth, % of DMSO control in test [8] is 73.6%.
Turning to `CC(C(=O)O)c1cccc(C(=O)c2ccccc2)c1` (stereo unspecified), the Potency entry in test [1] and in test [4] was “inactive” each time. Also, the outcome in [2] and in test [3] was inactive. Also, the max response in test [9] is 3.48% (inactive) and 27.8% (inactive).
Consider `CN1CCC(=C2c3ccccc3C=Cc3ccccc32)CC1`, for which the Potency result in test [1], in test [4], in test [5], in [6] and in test [7] was “inactive” each time. Further, the molecule was called inactive in test [2] and in test [3]. For the same molecule, the parasite growth, % of DMSO control in test [8] turned out to be 15%.
As for `CCOC(=O)Nc1ccc(NCc2ccc(F)cc2)nc1N`, the result in test [2] and in test [3] was inactive. Further, the Potency entry in [4], in [6] and in [7] was “inactive” in each case.
`CN1C2CCC1CC(OC(=O)C(CO)c1ccccc1)C2` (stereo unspecified): the outcome in [2] and in test [3] was inactive. Also, the Potency result in [4], in [5], in test [6] and in test [7] was “inactive” in each case.
